# Source: PubChem BioAssay (NCI)
# Compounds without any hit were thinned out: in the full panel of roughly 83,000, 20% have a hit.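 Testing used 96-well plates and a 48-hour single-concentration exposure. Example: -40 means 40% of the starting cells died.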 Unmarked numbers belong to inactive results. Active and inactive are the calls of the source. The calls were made as follows: active = growth percent below 10; inactive = the rest.
# Assays:
# Experiment in all cases: NCI-60 one-dose screen, 48 h (100 = growth as untreated, 0 = no growth, -100 = all killed)
# Settings in all cases: 10 µM unless noted
# SK-MEL-2 melanoma = system: SK-MEL-2 melanoma
# EKVX NSCLC = system: EKVX NSCLC
# SN12C renal = system: SN12C renal
# UO-31 renal = system: UO-31 renal
# TK-10 renal = system: TK-10 renal
# A498 renal = system: A498 renal
# CCRF-CEM leukemia = system: CCRF-CEM leukemia
# MOLT-4 leukemia = system: MOLT-4 leukemia
SMILES,growth (SK-MEL-2 melanoma) [%],growth (EKVX NSCLC) [%],growth (SN12C renal),growth (UO-31 renal),growth (TK-10 renal) [%],growth (A498 renal) [%],growth (CCRF-CEM leukemia) [%],growth (MOLT-4 leukemia) [%]
COc1ccc(Cn2cc(COc3ccc4c5ccnc(C)c5n(CCCc5ccccc5)c4c3)nn2)cc1,64.4,101,69.1%,70.5%,103,88.8,19.7,38.4
O=S(=O)(O)c1ccc(F)cc1,93.6,101,111%,86.4%,90.2,101,90.6,98.5
C[C@]12CC[C@@H]3c4ccc(O)c(N)c4CC[C@H]3[C@@H]1CC[C@@H]2O,102,78.5,105%,109%,135,96,75.9,80.8
CCN(CC)CCNc1ccc([N+](=O)[O-])c2sc3cc(Cl)ccc3c(=O)c12,82.1,78.9,-19.3% (active),-79.5% (active),66.9,73.5,12.9,29
